# The entries come from a sample that favours the strongest signals as a whole.
# B1: Gal 3C (Homo sapiens), P17931 (protein)
# chain: YGAPAGPLIVPYNLPLPGGVVPRMLITILGTVKPNANRIALDFQRGNDVAFHFNPRFNENNRRVIVCNTKLDNNWGREERQSVFPFESGKPFKIQVLVEPDHFKVAVNDAHLLQYNHRVKKLNEISKLGISGDIDLTSASYTMI
# What was measured:
# Experiment in all cases: glycan array binding signal (z-score within array); higher = stronger binding
# Details in all cases: glycan notation: IUPAC condensed, linker removed
# [1] = biological target: Fuc(a1-2)Gal(b1-3)GlcNAc(b1-3)[Fuc(a1-2)Gal(b1-3)GlcNAc(b1-6)]GalNAc
# In short: (§1)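 From the Consortium for Functional Glycomics database, 3228 arrays were curated, keeping only those whose protein sequence was available. Binding is given as a within-array Z-score averaged across arrays sharing a protein sequence and across linkers. Negative Z-scores can be read as non-binding.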
# [2] = biological target: Fuc(a1-2)Gal(b1-4)GlcNAc(b1-3)Gal(b1-4)GlcNAc
# In short: as §1
# [3] = biological target: Fuc(a1-2)[Gal(a1-3)]Gal(b1-4)Glc
# In short: as §1
# [4] = biological target: Fuc(a1-2)[Gal(a1-3)]Gal(b1-4)[Fuc(a1-3)]GlcNAc
# In short: as §1
# [5] = biological target: Fuc(a1-2)[GalNAc(a1-3)]Gal(b1-3)GlcNAc(b1-6)GalNAc
# In short: as §1
# [6] = biological target: Fuc(a1-2)[GalNAc(a1-3)]Gal(b1-4)Glc
# In short: as §1
# [7] = biological target: Gal(a1-3)Gal(b1-4)[Fuc(a1-3)]GlcNAc
# In short: as §1
# Gal(a1-4)GlcNAc = biological target: Gal(a1-4)GlcNAc
# In short: as §1
# Gal(a1-6)Glc = biological target: Gal(a1-6)Glc
# In short: as §1
# [8] = biological target: Gal(b1-3)GlcNAc(a1-6)Gal(b1-4)GlcNAc
# In short: as §1
# [9] = biological target: Gal(b1-3)GlcNAc(b1-3)Gal(b1-3)GlcNAc
# In short: as §1
# [10] = biological target: Gal(b1-3)GlcNAc(b1-3)Gal(b1-4)GlcNAc(b1-3)Gal(b1-4)GlcNAc(b1-2)[Gal(b1-3)GlcNAc(b1-3)Gal(b1-4)GlcNAc(b1-3)Gal(b1-4)GlcNAc(b1-6)]Man(a1-6)[Gal(b1-3)GlcNAc(b1-3)Gal(b1-4)GlcNAc(b1-3)Gal(b1-4)GlcNAc(b1-2)Man(a1-3)]Man(b1-4)GlcNAc(b1-4)[Fuc(a1-6)]GlcNAc
# In short: as §1
# Gal(b1-3)GlcNAc6S = biological target: Gal(b1-3)GlcNAc6S
# In short: as §1
# [11] = biological target: Gal(b1-4)GlcNAc(b1-2)[Gal(b1-4)GlcNAc(b1-6)]Man(a1-6)[Gal(b1-4)GlcNAc(b1-2)Man(a1-3)]Man(b1-4)GlcNAc(b1-4)GlcNAc
# In short: as §1
# [12] = biological target: Gal(b1-4)GlcNAc(b1-3)Gal(b1-4)GlcNAc(b1-3)Gal(b1-4)GlcNAc(b1-2)Man(a1-3)[Gal(b1-4)GlcNAc(b1-3)Gal(b1-4)GlcNAc(b1-3)Gal(b1-4)GlcNAc(b1-2)Man(a1-6)]Man(b1-4)GlcNAc(b1-4)[Fuc(a1-6)]GlcNAc
# In short: as §1
# [13] = biological target: Gal(b1-4)GlcNAc(b1-3)Gal(b1-4)GlcNAc(b1-3)Gal(b1-4)GlcNAc(b1-2)[Gal(b1-4)GlcNAc(b1-3)Gal(b1-4)GlcNAc(b1-3)Gal(b1-4)GlcNAc(b1-6)]Man(a1-6)[Gal(b1-4)GlcNAc(b1-3)Gal(b1-4)GlcNAc(b1-3)Gal(b1-4)GlcNAc(b1-2)Man(a1-3)]Man(b1-4)GlcNAc(b1-4)[Fuc(a1-6)]GlcNAc
# In short: as §1
# [14] = biological target: Gal(b1-4)GlcNAc(b1-3)Gal(b1-4)GlcNAc(b1-3)Gal(b1-4)GlcNAc(b1-3)Gal(b1-4)GlcNAc(b1-2)Man(a1-3)[Gal(b1-4)GlcNAc(b1-3)Gal(b1-4)GlcNAc(b1-3)Gal(b1-4)GlcNAc(b1-3)Gal(b1-4)GlcNAc(b1-2)Man(a1-6)]Man(b1-4)GlcNAc(b1-4)GlcNAc
# In short: as §1
# [15] = biological target: Gal(b1-4)GlcNAc(b1-3)Gal(b1-4)GlcNAc(b1-3)Gal(b1-4)GlcNAc(b1-3)Gal(b1-4)GlcNAc(b1-2)Man(a1-3)[Gal(b1-4)GlcNAc(b1-3)Gal(b1-4)GlcNAc(b1-3)Gal(b1-4)GlcNAc(b1-3)Gal(b1-4)GlcNAc(b1-2)Man(a1-6)]Man(b1-4)GlcNAc(b1-4)[Fuc(a1-6)]GlcNAc
# In short: as §1
# [16] = biological target: Gal(b1-4)GlcNAc(b1-3)Gal(b1-4)GlcNAc(b1-3)Gal(b1-4)GlcNAc(b1-3)Gal(b1-4)GlcNAc(b1-2)[Gal(b1-4)GlcNAc(b1-3)Gal(b1-4)GlcNAc(b1-3)Gal(b1-4)GlcNAc(b1-3)Gal(b1-4)GlcNAc(b1-6)]Man(a1-6)[Gal(b1-4)GlcNAc(b1-3)Gal(b1-4)GlcNAc(b1-3)Gal(b1-4)GlcNAc(b1-3)Gal(b1-4)GlcNAc(b1-2)Man(a1-3)]Man(b1-4)GlcNAc(b1-4)[Fuc(a1-6)]GlcNAc
# In short: as §1
# [17] = biological target: Gal(b1-4)GlcNAc(b1-3)Gal(b1-4)GlcNAc(b1-3)Gal(b1-4)GlcNAc(b1-3)Gal(b1-4)GlcNAc(b1-3)Gal(b1-4)GlcNAc(b1-2)Man(a1-3)[Gal(b1-4)GlcNAc(b1-3)Gal(b1-4)GlcNAc(b1-3)Gal(b1-4)GlcNAc(b1-3)Gal(b1-4)GlcNAc(b1-3)Gal(b1-4)GlcNAc(b1-2)Man(a1-6)]Man(b1-4)GlcNAc(b1-4)GlcNAc
# In short: as §1
# [18] = biological target: Gal(b1-4)GlcNAc(b1-3)Gal(b1-4)GlcNAc(b1-3)Gal(b1-4)GlcNAc(b1-3)Gal(b1-4)GlcNAc(b1-3)Gal(b1-4)GlcNAc(b1-2)Man(a1-3)[Gal(b1-4)GlcNAc(b1-3)Gal(b1-4)GlcNAc(b1-3)Gal(b1-4)GlcNAc(b1-3)Gal(b1-4)GlcNAc(b1-3)Gal(b1-4)GlcNAc(b1-2)Man(a1-6)]Man(b1-4)GlcNAc(b1-4)[Fuc(a1-6)]GlcNAc
# In short: as §1
# [19] = biological target: Gal(b1-4)GlcNAc(b1-3)Gal(b1-4)GlcNAc(b1-3)Gal(b1-4)GlcNAc(b1-3)Gal(b1-4)GlcNAc(b1-3)Gal(b1-4)GlcNAc(b1-2)[Gal(b1-4)GlcNAc(b1-3)Gal(b1-4)GlcNAc(b1-3)Gal(b1-4)GlcNAc(b1-3)Gal(b1-4)GlcNAc(b1-3)Gal(b1-4)GlcNAc(b1-6)]Man(a1-6)[Gal(b1-4)GlcNAc(b1-3)Gal(b1-4)GlcNAc(b1-3)Gal(b1-4)GlcNAc(b1-3)Gal(b1-4)GlcNAc(b1-3)Gal(b1-4)GlcNAc(b1-2)Man(a1-3)]Man(b1-4)GlcNAc(b1-4)[Fuc(a1-6)]GlcNAc
# In short: as §1
# [20] = biological target: Gal(b1-4)GlcNAc(b1-3)Gal(b1-4)GlcNAc(b1-3)Gal(b1-4)GlcNAc(b1-3)Gal(b1-4)GlcNAc(b1-3)Gal(b1-4)GlcNAc(b1-3)Gal(b1-4)GlcNAc(b1-2)Man(a1-3)[Gal(b1-4)GlcNAc(b1-3)Gal(b1-4)GlcNAc(b1-3)Gal(b1-4)GlcNAc(b1-3)Gal(b1-4)GlcNAc(b1-3)Gal(b1-4)GlcNAc(b1-3)Gal(b1-4)GlcNAc(b1-2)Man(a1-6)]Man(b1-4)GlcNAc(b1-4)GlcNAc
# In short: as §1
binder,measurement,setting,value
B1,glycan array binding signal (z-score),[1],-0.212
same,glycan array binding signal (z-score),[2],1.07
same,glycan array binding signal (z-score),[3],-0.106
same,glycan array binding signal (z-score),[4],-0.196
same,glycan array binding signal (z-score),[5],-0.229
same,glycan array binding signal (z-score),[6],-0.117
same,glycan array binding signal (z-score),[7],-0.259
same,glycan array binding signal (z-score),Gal(a1-4)GlcNAc,-0.295
same,glycan array binding signal (z-score),Gal(a1-6)Glc,-0.222
same,glycan array binding signal (z-score),[8],-0.269
same,glycan array binding signal (z-score),[9],-0.068
same,glycan array binding signal (z-score),[10],1.95
same,glycan array binding signal (z-score),Gal(b1-3)GlcNAc6S,-0.277
same,glycan array binding signal (z-score),[11],-0.222
same,glycan array binding signal (z-score),[12],4.24
same,glycan array binding signal (z-score),[13],4.41
same,glycan array binding signal (z-score),[14],5.03
same,glycan array binding signal (z-score),[15],4.24
same,glycan array binding signal (z-score),[16],4.44
same,glycan array binding signal (z-score),[17],4.06
same,glycan array binding signal (z-score),[18],6.46
same,glycan array binding signal (z-score),[19],6.39
same,glycan array binding signal (z-score),[20],4.39
